Data from PubChem BioAssay (Tox21).
Results filed as inconclusive are left out. The source made the active and inactive calls. Calls follow the shape of the dose curve; as a rule, active = well fitted cell-killing curve with a large enough effect in the repeat runs; inconclusive = weak or mixed curves, or effect the other way; inactive = flat fitted curve, though single readings scatter.
% is scaled to controls: 0 for no effect and ±100 for the full control effect.

Experiment: qHTS assay to identify small molecule antagonists of the androgen receptor (AR) signaling pathway using the MDA cell line - cell viability counter screen (AID 743041; also: nearly all actives have a fitted effect of over 45% in size)
Details: MDA-kb2 viability, CellTiter-Fluor, 16 h, cells co-treated with R1881 androgen agonist; series mostly up to 70.3 µM; viability change, negative = cytotoxic: at the top concentration
Text: National Center for Advancing Translational Sciences [NCATS]
NIH Chemical Genomics Center [NCGC]
U.S. Environmental Protection Agency [EPA]
National Institutes of Environmental Health Sciences [NIEHS]
National Toxicology Program [NTP]
U.S. Food and Drug Administration [FDA]
Androgen receptor (AR), a nuclear hormone receptor, plays a critical role in AR-dependent prostate cancer and other androgen related diseases. Endocrine disrupting chemicals (EDCs) and their interactions with steroid hormone receptors like AR may cause disruption of normal endocrine function as well as interfere with metabolic homeostasis, reproduction, developmental and behavioral functions. To identify the compounds that inhibit AR signaling, MDA-kb2 AR-luc cell line (from ATCC, deposited by Wilson et al.) was used to screen the Tox21 10K compound library. MDA-kb2 AR-luc cell line is human breast carcinoma cell line that was stably transfected with a luciferase reporter gene under control of the MMTV promoter containing response elements for both androgen receptor (AR) and glucocorticoid receptor (GR). The cytotoxicity of the Tox21 compound library against the MDA-kb2 AR-luc cell line was tested in parallel by measuring the cell viability using CellTiter-Fluor assay (Promega, Madison, WI) in the same wells.
Tox21 Assay Protocol Summary:
MDA-kb2 AR-luc cells were dispensed at 3,000 cells/4 uL/well of culture medium into white wall/solid-bottom 1536-well plates using a Multidrop Combi (ThermoFisher Scientific, Waltham, MA) dispenser. After the assay plates were incubated at a 37C and 0% CO2 for 5 hr, 23 nL of compounds dissolved in DMSO, positive controls or DMSO only was transferred to the assay plate by a Pintool station (Kalypsys, San Diego, CA), followed by addition of 1 uL of agonist (R1881) in culture medium using a Bioraptr Flying Reagent Dispenser (FRD) workstation (Beckman Coulter, Indianapolis, IN, USA). The plates were incubated at a 37C and 0% CO2 for 16 h. After 15.5 h incubation, 1uL of CellTiter-Fluor reagent (Promega) was added using a Bioraptr FRD to each plate for measuring cytotoxicity. The fluorescence intensity was quantified on a ViewLux plate reader (PerkinElmer, Shelton, CT) following 30 min incubation at 37C and 0% CO2.
With `CCCCCCCC(=O)N(C)C` the “viability change, negative = cytotoxic” value was 1.36% (inactive). In the case of `CC/C=C\CCCCCCCCCCOC(C)=O`, the “viability change, negative = cytotoxic” value is reported as -5.34% (inactive). For `CCOCCOCCOC(C)=O`, the “viability change, negative = cytotoxic” value was 3.24% [at 95 µM] (inactive). In the case of `C=CC(=O)OCCOCCOCC`, the “viability change, negative = cytotoxic” value is reported as 4.74% (inactive). For `CC[N+](C)(CC)CC`, the “viability change, negative = cytotoxic” value was -1.27% (inactive). For `CC(C)CC(O)Cc1ccccc1` (stereo not given), the “viability change, negative = cytotoxic” value was 11.4% (inactive). For `O=Cc1ccccc1S(=O)(=O)O`, the “viability change, negative = cytotoxic” value was 5.02% (inactive). With `C[Si](C)(C)O[Si](O)(O)O` the “viability change, negative = cytotoxic” value was -0.369% (inactive). In the case of `C=CC(=O)OCC[N+](C)(C)C`, the “viability change, negative = cytotoxic” value is reported as 2.85% [at 95 µM] (inactive). For `CC(C)(C)OC=O`, the “viability change, negative = cytotoxic” value was 2.49% [at 95 µM] (inactive). With `CCCCN=C(N)N=C(N)N` the “viability change, negative = cytotoxic” value was 5.71% (inactive). For `CC(C)(C)C(=O)CCc1ccc(Cl)cc1`, the “viability change, negative = cytotoxic” value was 5.7% (inactive). With `CC(C)OCCO` the “viability change, negative = cytotoxic” value was 21.6% (inactive). With `O=C(O)CCCCCCCCCC(=O)O` the “viability change, negative = cytotoxic” value was 0.0718% (inactive). In the case of `N=C(N)N`, the “viability change, negative = cytotoxic” value is reported as 6.83% (inactive). For `CN(C)CCc1c[nH]c2ccc(CS(=O)(=O)N3CCCC3)cc12`, the “viability change, negative = cytotoxic” value was -1.9% (inactive). With `CNCCc1ccccn1` the “viability change, negative = cytotoxic” value was 13.7% [at 32.5 µM] (inactive). With `C[C@@H](CN1CC(=O)NC(=O)C1)N1CC(=O)NC(=O)C1` the “viability change, negative = cytotoxic” value was -0.13% (inactive). With `CCC(C)(C)C` the “viability change, negative = cytotoxic” value was -1.08% [at 95 µM] (inactive). With `CC(=O)c1c(C)cc(C(C)(C)C)cc1C` the “viability change, negative = cytotoxic” value was -2.97% (inactive). With `Cc1cc(C)c(N)c(Cl)c1` the “viability change, negative = cytotoxic” value was 5.26% (inactive). In the case of `COc1ccc2cc(CCC(C)=O)ccc2c1`, the “viability change, negative = cytotoxic” value is reported as 14.1% [at 32.5 µM] (inactive). In the case of `CCCCCC(CC)OC(=O)CCCOc1ccc(Cl)cc1Cl` (stereo not given), the “viability change, negative = cytotoxic” value is reported as -0.824% (inactive). With `CC(C)(O)CCCC1=CCC(C=O)CC1` (stereo not given) the “viability change, negative = cytotoxic” value was -3.18% [at 95 µM] (inactive). For `Cc1nc2ccc(Cl)cc2[nH]1`, the “viability change, negative = cytotoxic” value was -2.24% (inactive). With `N#Cc1ccccc1C#N` the “viability change, negative = cytotoxic” value was -0.351% (inactive). For `C/C=C(\C)C(=O)OC/C=C(\C)CCC=C(C)C`, the “viability change, negative = cytotoxic” value was -1.04% (inactive). With `CCCOc1ccc(C(=O)OCCN(CC)CC)cc1N` the “viability change, negative = cytotoxic” value was 2.84% (inactive). For `CCCCCCC(O)CO` (stereo not given), the “viability change, negative = cytotoxic” value was 9.24% (inactive). For `N=C(N)S(=O)O`, the “viability change, negative = cytotoxic” value was 5.51% (inactive). With `C=CCN(CC=C)CC=C` the “viability change, negative = cytotoxic” value was 1.69% (inactive). With `CCCCCCCCCCCCCCCC/C=C/C1CC(=O)OC1=O` (stereo not given) the “viability change, negative = cytotoxic” value was -3.52% (inactive). For `CCOc1ccccc1OCCN[C@H](C)Cc1ccc(OC)c(S(N)(=O)=O)c1`, the “viability change, negative = cytotoxic” value was 3.71% (inactive). In the case of `CCCCN1C(=O)c2ccccc2C1=O`, the “viability change, negative = cytotoxic” value is reported as -1.67% [at 95 µM] (inactive). In the case of `C/C(=N\O)c1ccc(OCC(=O)N2CCCCC2)cc1`, the “viability change, negative = cytotoxic” value is reported as 0.562% (inactive). With `OCCC(F)(F)C(F)(F)C(F)(F)C(F)(F)C(F)(F)C(F)(F)F` the “viability change, negative = cytotoxic” value was -2.45% (inactive). With `CC(O)CCCCn1c(=O)c2c(ncn2C)n(C)c1=O` (stereo not given) the “viability change, negative = cytotoxic” value was 30.1% (inactive). For `O=S(=O)(O)c1ccc(Cl)cc1`, the “viability change, negative = cytotoxic” value was 1.07% (inactive). With `C=C(C)C(=O)OCCCC` the “viability change, negative = cytotoxic” value was -0.252% [at 95 µM] (inactive). For `Cc1ccc(O)c(C(=O)c2ccccc2)c1`, the “viability change, negative = cytotoxic” value was 5.31% [at 95 µM] (inactive).
